About 2,000 (36%) of roughly 5,500 compounds were called active. Inconclusive results (about 18%) are left out. The list shows a part of the results. Values without a mark were called inactive. Cut-off read from the data, not from the text of the source: active = normalized growth mostly below about 0.91 (no sharp cut-off); inconclusive = no clear call, values can overlap the other calls; inactive = mostly above about 0.92.
Experiment: chemical genetic growth profiling, strain panel (AID 1159580);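 note: tested at 20 µM; growth read once vehicle control cultures reached saturation at 30 °C; 1 = growth at the plate median or of vehicle wells; lower values mean less growth of the strain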
Details: growth OD

COc1ccc2cc3[n+](cc2c1OC)CCc1cc2c(cc1-3)OCO2
normalized growth (S. cerevisiae deletion strains, locus YJR075W, strain HOC1, active compounds read low): 0.394 (active) | normalized growth (S. cerevisiae deletion strains, locus YKL009W, strain mrt4, active compounds read low): 0.922 | normalized growth (S. cerevisiae deletion strains, locus YKL068W, active compounds read low): 1 | normalized growth (S. cerevisiae deletion strains, locus YKL085W, strain MDH1 (second series), active compounds read low): 0.996 | normalized growth (S. cerevisiae deletion strains, locus YKL085W, strain MDH1, active compounds read low): 0.996 | normalized growth (S. cerevisiae deletion strains, locus YKL160W, strain elf1, active compounds read low): 0.985 | normalized growth (S. cerevisiae deletion strains, locus YKL190W, strain CNB1, active compounds read low): 0.293 (active) | normalized growth (S. cerevisiae deletion strains, locus YKR001C, strain vps1, active compounds read low): 0.338 (active) | normalized growth (S. cerevisiae deletion strains, locus YKR026C, strain gcn3, active compounds read low): 0.994 | normalized growth (S. cerevisiae deletion strains, locus YKR091W, strain srl3, active compounds read low): 0.985 | normalized growth (S. cerevisiae deletion strains, locus YLL001W, strain dnm1, active compounds read low): 0.99 | normalized growth (S. cerevisiae deletion strains, locus YLL026W, active compounds read low): 1.02 | normalized growth (S. cerevisiae deletion strains, locus YLL041C, strain sdh2, active compounds read low): 0.989 | normalized growth (S. cerevisiae deletion strains, locus YLR027C, strain aat2, active compounds read low): 0.972 | normalized growth (S. cerevisiae deletion strains, locus YLR039C, strain RIC1, active compounds read low): 0.904 | normalized growth (S. cerevisiae deletion strains, locus YLR058C, strain SHM2, active compounds read low): 0.409 (active) | normalized growth (S. cerevisiae deletion strains, locus YLR102C, strain apc9, active compounds read low): 0.702 (active) | normalized growth (S. cerevisiae deletion strains, locus YLR113W, strain HOG1, active compounds read low): 0.83 (active) | normalized growth (S. cerevisiae deletion strains, locus YLR221C, strain rsa3, active compounds read low): 1 | normalized growth (S. cerevisiae deletion strains, locus YLR258W, strain gsy2, active compounds read low): 0.99 | normalized growth (S. cerevisiae deletion strains, locus YLR262C, strain YPT6 (second series), active compounds read low): 1.04 | normalized growth (S. cerevisiae deletion strains, locus YLR262C, strain YPT6, active compounds read low): 0.82 | normalized growth (S. cerevisiae deletion strains, locus YLR268W, strain sec22, active compounds read low): 0.409 (active) | normalized growth (S. cerevisiae deletion strains, locus YLR320W, strain mms22, active compounds read low): 0.993 | normalized growth (S. cerevisiae deletion strains, locus YLR330W, strain CHS5, active compounds read low): 0.711 (active) | normalized growth (S. cerevisiae deletion strains, locus YLR342W, strain FKS1 (second series), active compounds read low): 0.373 (active) | normalized growth (S. cerevisiae deletion strains, locus YLR342W, strain FKS1, active compounds read low): 0.979 | normalized growth (S. cerevisiae deletion strains, locus YLR357W, strain rsc2, active compounds read low): 0.948 | normalized growth (S. cerevisiae deletion strains, locus YLR370C, strain arc18, active compounds read low): 0.99 | normalized growth (S. cerevisiae deletion strains, locus YLR371W, strain rom2, active compounds read low): 0.8 (active) | normalized growth (S. cerevisiae deletion strains, locus YLR384C, strain iki3, active compounds read low): 0.975 | normalized growth (S. cerevisiae deletion strains, locus YLR418C, strain cdc73, active compounds read low): 0.478 (active) | normalized growth (S. cerevisiae deletion strains, locus YML016C, strain PPZ1, active compounds read low): 0.413 (active) | normalized growth (S. cerevisiae deletion strains, locus YML032C, strain rad52, active compounds read low): 0.459 (active) | normalized growth (S. cerevisiae deletion strains, locus YML120C, strain ndi1, active compounds read low): 0.996 | normalized growth (S. cerevisiae deletion strains, locus YML124C, strain tub3, active compounds read low): 0.652 (active) | normalized growth (S. cerevisiae deletion strains, locus YMR058W, strain fet3, active compounds read low): 0.985 | normalized growth (S. cerevisiae deletion strains, locus YMR078C, strain ctf18, active compounds read low): 0.912 | normalized growth (S. cerevisiae deletion strains, locus YMR125W, strain sto1, active compounds read low): 0.981 | normalized growth (S. cerevisiae deletion strains, locus YMR129W, active compounds read low): 0.991 | normalized growth (S. cerevisiae deletion strains, locus YMR205C, strain PFK2, active compounds read low): 0.967 | normalized growth (S. cerevisiae deletion strains, locus YMR223W, strain ubp8, active compounds read low): 0.393 (active) | normalized growth (S. cerevisiae deletion strains, locus YMR231W, strain pep5, active compounds read low): 0.995 | normalized growth (S. cerevisiae deletion strains, locus YMR263W, strain SAP30, active compounds read low): 0.55 (active) | normalized growth (S. cerevisiae deletion strains, locus YMR307W, strain GAS1, active compounds read low): 0.986 | normalized growth (S. cerevisiae deletion strains, locus YNL067W, strain RPL9B, active compounds read low): 0.319 (active) | normalized growth (S. cerevisiae deletion strains, locus YNL071W, strain lat1, active compounds read low): 0.991 | normalized growth (S. cerevisiae deletion strains, locus YNL128W, strain TEP1, active compounds read low): 0.518 (active) | normalized growth (S. cerevisiae deletion strains, locus YNL153C, strain GIM3, active compounds read low): 0.701 (active) | normalized growth (S. cerevisiae deletion strains, locus YNL183C, strain NPR1, active compounds read low): 0.855 | normalized growth (S. cerevisiae deletion strains, locus YNL209W, strain ssb2, active compounds read low): 0.98 | normalized growth (S. cerevisiae deletion strains, locus YNL233W, strain BNI4, active compounds read low): 0.593 (active) | normalized growth (S. cerevisiae deletion strains, locus YNL248C, strain rpa49, active compounds read low): 0.975 | normalized growth (S. cerevisiae deletion strains, locus YNL250W, strain rad50, active compounds read low): 0.995 | normalized growth (S. cerevisiae deletion strains, locus YNL271C, strain bni1, active compounds read low): 0.963 | normalized growth (S. cerevisiae deletion strains, locus YNL298W, strain CLA4, active compounds read low): 0.971 | normalized growth (S. cerevisiae deletion strains, locus YNL307C, strain MCK1, active compounds read low): 0.561 (active) | normalized growth (S. cerevisiae deletion strains, locus YNL322C, strain KRE1 (second series), active compounds read low): 0.987 | normalized growth (S. cerevisiae deletion strains, locus YNL322C, strain KRE1, active compounds read low): 0.496 (active) | normalized growth (S. cerevisiae deletion strains, locus YNR049C, strain mso1, active compounds read low): 0.998 | normalized growth (S. cerevisiae deletion strains, locus YNR052C, strain pop2, active compounds read low): 0.671 (active) | normalized growth (S. cerevisiae deletion strains, locus YOL006C, strain TOP1, active compounds read low): 0.405 (active) | normalized growth (S. cerevisiae deletion strains, locus YOL012C, strain htz1): 2.03 [resistant] (active) | normalized growth (S. cerevisiae deletion strains, locus YOL147C, strain pex11, active compounds read low): 0.603 (active) | normalized growth (S. cerevisiae deletion strains, locus YOR001W, strain rrp6, active compounds read low): 0.973 | normalized growth (S. cerevisiae deletion strains, locus YOR061W, strain CKA2, active compounds read low): 0.378 (active) | normalized growth (S. cerevisiae deletion strains, locus YOR069W, strain VPS5, active compounds read low): 0.731 (active) | normalized growth (S. cerevisiae deletion strains, locus YOR070C, strain gyp1, active compounds read low): 0.984 | normalized growth (S. cerevisiae deletion strains, locus YOR080W, strain dia2, active compounds read low): 0.992 | normalized growth (S. cerevisiae deletion strains, locus YOR083W, strain WHI5, active compounds read low): 0.994 | normalized growth (S. cerevisiae deletion strains, locus YOR106W, strain vam3, active compounds read low): 1.02 | normalized growth (S. cerevisiae deletion strains, locus YOR136W, strain idh2, active compounds read low): 0.748 (active) | normalized growth (S. cerevisiae deletion strains, locus YOR144C, strain elg1, active compounds read low): 0.586 (active) | normalized growth (S. cerevisiae deletion strains, locus YOR184W, strain ser1, active compounds read low): 0.333 (active) | normalized growth (S. cerevisiae deletion strains, locus YOR231W, strain MKK1, active compounds read low): 0.822 (active) | normalized growth (S. cerevisiae deletion strains, locus YOR265W, strain rbl2, active compounds read low): 0.984 | normalized growth (S. cerevisiae deletion strains, locus YOR270C, strain vph1, active compounds read low): 0.976 | normalized growth (S. cerevisiae deletion strains, locus YOR290C, strain snf2, active compounds read low): 0.96 | normalized growth (S. cerevisiae deletion strains, locus YOR316C, strain cot1, active compounds read low): 0.663 (active) | normalized growth (S. cerevisiae deletion strains, locus YPL051W, strain arl3, active compounds read low): 0.994 | normalized growth (S. cerevisiae deletion strains, locus YPL055C, strain LGE1, active compounds read low): 0.525 (active) | normalized growth (S. cerevisiae deletion strains, locus YPL078C, strain atp4, active compounds read low): 0.991 | normalized growth (S. cerevisiae deletion strains, locus YPL106C, strain sse1, active compounds read low): 0.964 | normalized growth (S. cerevisiae deletion strains, locus YPL240C, strain hsp82, active compounds read low): 1.01 | normalized growth (S. cerevisiae deletion strains, locus YPL241C, strain CIN2, active compounds read low): 0.558 (active) | normalized growth (S. cerevisiae deletion strains, locus YPL256C, strain CLN2, active compounds read low): 0.786 (active) | normalized growth (S. cerevisiae deletion strains, locus YPR119W, strain clb2, active compounds read low): 0.804 (active) | normalized growth (S. cerevisiae deletion strains, locus YPR141C, strain kar3, active compounds read low): 1.01 | normalized growth (S. cerevisiae deletion strains, locus YPR163C, strain tif3, active compounds read low): 0.984 | normalized growth (S. cerevisiae deletion strains, locus YPR167C, strain met16, active compounds read low): 0.622 (active) | normalized growth (S. cerevisiae deletion strains, strain wtn01, active compounds read low): 0.305 (active) | normalized growth (S. cerevisiae strains, strain wild type, active compounds read low): 0.408 (active)
